Reference: article PMC7862700, “An all-to-all approach to the identification of sequence-specific readers for epigenetic DNA modifications on cytosine”

Legend:
Test in all cases: DAPPL (digital affinity profiling via proximity ligation, sequencing); 10 mM Tris-HCl pH 7.5, 50 mM NaCl, 1 mM DTT, 4% glycerol, room temperature, 30 min; GST-TFs on glutathione beads, 16-mer random dsDNA library, 0.1% formaldehyde crosslink after washing; high values mean tight binding
Settings in all cases: protein: recombinant; tags: N-terminal GST; dsDNA, one strand shown
FLI1 = target: T1, FLI1 (Homo sapiens, UniProt Q01543 1-452)
T1 sequence: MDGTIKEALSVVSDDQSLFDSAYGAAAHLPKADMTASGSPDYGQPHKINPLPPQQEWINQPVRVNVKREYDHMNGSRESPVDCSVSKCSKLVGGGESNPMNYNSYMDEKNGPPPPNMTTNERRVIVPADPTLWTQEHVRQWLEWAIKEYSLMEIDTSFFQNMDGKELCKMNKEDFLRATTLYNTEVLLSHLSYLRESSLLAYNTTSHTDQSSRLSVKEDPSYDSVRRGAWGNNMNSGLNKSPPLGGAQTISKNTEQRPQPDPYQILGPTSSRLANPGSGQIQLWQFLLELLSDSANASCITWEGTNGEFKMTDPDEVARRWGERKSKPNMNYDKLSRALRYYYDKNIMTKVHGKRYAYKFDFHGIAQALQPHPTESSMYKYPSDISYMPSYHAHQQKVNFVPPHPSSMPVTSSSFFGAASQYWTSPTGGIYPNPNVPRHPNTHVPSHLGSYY
In short: (§1)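 After expression in yeast as GST fusions, human transcription factors were bound to glutathione beads, DNA-barcoded and mixed with a tag-only sample. The pools were incubated with 200 nmole of a 16-mer random double-stranded DNA library in Tris/NaCl/DTT/glycerol buffer (30 min, room temperature), washed and crosslinked with 0.1% formaldehyde. Proximity ligation with BsaI/T4 ligase ran for 1 h at 37 °C, before PCR amplification and sequencing on an Illumina NextSeq500. Binding signal is a hexamer's read frequency for a factor divided by its frequency for the tag-only sample.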

ELK1 = target: T2, ELK1 (Homo sapiens, UniProt P19419 1-428)
T2 sequence: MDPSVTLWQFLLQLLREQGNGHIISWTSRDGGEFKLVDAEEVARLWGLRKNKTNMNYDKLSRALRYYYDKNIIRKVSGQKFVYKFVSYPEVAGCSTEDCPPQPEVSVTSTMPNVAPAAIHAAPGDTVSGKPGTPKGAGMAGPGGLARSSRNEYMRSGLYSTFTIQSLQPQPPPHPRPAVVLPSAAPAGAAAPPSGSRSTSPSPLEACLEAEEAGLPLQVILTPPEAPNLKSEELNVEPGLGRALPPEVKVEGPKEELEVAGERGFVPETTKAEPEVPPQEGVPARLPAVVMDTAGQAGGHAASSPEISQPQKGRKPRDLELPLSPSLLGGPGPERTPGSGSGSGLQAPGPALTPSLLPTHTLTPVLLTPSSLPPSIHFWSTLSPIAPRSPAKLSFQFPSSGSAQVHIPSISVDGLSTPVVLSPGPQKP
In short: as §1

GABPA = target: T3, GABPA (Homo sapiens, UniProt Q06546 1-454)
T3 sequence: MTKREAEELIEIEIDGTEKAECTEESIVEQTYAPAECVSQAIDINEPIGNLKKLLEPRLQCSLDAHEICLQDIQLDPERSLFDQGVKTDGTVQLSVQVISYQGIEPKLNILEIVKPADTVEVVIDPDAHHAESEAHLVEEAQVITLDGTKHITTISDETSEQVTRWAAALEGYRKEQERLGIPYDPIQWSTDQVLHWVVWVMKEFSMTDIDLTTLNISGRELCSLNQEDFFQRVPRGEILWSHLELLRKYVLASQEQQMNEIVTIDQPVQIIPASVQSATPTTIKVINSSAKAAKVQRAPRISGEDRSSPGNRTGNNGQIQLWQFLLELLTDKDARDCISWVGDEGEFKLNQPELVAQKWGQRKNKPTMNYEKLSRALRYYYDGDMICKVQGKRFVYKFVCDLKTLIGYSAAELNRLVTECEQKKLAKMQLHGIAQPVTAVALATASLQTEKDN
In short: as §1

ERG = target: T4, ERG (Homo sapiens, UniProt P11308 1-479)
T4 sequence: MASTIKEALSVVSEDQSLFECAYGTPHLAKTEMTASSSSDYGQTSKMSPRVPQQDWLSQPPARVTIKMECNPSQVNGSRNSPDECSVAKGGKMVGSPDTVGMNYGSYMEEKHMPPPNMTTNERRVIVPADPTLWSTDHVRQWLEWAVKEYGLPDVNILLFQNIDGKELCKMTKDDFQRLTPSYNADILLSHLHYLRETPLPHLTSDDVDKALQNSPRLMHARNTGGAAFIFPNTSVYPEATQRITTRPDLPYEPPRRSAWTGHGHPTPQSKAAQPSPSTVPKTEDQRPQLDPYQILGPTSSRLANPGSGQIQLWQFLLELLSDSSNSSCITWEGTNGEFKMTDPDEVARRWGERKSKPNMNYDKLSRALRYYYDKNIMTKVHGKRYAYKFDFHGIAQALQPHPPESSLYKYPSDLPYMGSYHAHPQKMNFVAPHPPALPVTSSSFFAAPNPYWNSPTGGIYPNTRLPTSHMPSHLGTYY
In short: as §1

ELF1 = ELF1 (Homo sapiens, UniProt P32519 1-619)
ELF1, sequence (P32519 whole entry): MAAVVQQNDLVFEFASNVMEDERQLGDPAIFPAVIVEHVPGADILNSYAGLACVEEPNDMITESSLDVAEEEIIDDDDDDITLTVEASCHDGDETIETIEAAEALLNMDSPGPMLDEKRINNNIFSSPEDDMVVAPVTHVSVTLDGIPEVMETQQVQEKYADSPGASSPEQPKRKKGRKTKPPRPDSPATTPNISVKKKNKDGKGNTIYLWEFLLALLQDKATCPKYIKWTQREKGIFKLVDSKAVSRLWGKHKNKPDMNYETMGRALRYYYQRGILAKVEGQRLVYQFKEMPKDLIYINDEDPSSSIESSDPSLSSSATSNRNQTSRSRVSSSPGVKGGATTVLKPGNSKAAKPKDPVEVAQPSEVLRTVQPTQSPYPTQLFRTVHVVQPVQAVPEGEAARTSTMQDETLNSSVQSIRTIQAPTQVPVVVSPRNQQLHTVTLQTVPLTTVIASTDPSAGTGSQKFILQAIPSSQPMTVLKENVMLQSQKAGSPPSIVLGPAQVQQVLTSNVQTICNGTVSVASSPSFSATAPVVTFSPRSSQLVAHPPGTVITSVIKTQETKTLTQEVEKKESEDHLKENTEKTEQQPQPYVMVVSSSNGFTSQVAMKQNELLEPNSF
In short: as §1

SPI1 = SPI1 (Homo sapiens, UniProt P17947 1-270)
In short: as §1

SPIB = SPIB (Homo sapiens, UniProt Q01892 1-262)
SPIB, sequence (Q01892 whole entry): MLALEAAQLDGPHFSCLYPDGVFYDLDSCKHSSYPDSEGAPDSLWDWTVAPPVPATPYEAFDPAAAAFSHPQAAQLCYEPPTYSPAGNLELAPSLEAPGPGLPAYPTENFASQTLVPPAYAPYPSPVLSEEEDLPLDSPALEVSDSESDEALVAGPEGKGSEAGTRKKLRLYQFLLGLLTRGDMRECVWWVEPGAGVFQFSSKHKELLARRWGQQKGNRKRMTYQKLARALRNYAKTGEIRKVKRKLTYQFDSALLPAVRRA
In short: as §1

FEV = target: T5, FEV (Homo sapiens, UniProt Q99581 1-238)
T5 sequence: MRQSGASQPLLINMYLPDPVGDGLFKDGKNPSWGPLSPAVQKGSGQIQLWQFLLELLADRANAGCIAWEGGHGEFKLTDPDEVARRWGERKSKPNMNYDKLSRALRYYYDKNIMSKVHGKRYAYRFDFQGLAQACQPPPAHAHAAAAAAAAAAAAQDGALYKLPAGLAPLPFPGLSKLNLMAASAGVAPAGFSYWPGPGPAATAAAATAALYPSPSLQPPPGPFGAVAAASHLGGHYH
In short: as §1

ETV5 = ETV5 (Homo sapiens, UniProt P41161 1-510)
ETV5, sequence (P41161 whole entry): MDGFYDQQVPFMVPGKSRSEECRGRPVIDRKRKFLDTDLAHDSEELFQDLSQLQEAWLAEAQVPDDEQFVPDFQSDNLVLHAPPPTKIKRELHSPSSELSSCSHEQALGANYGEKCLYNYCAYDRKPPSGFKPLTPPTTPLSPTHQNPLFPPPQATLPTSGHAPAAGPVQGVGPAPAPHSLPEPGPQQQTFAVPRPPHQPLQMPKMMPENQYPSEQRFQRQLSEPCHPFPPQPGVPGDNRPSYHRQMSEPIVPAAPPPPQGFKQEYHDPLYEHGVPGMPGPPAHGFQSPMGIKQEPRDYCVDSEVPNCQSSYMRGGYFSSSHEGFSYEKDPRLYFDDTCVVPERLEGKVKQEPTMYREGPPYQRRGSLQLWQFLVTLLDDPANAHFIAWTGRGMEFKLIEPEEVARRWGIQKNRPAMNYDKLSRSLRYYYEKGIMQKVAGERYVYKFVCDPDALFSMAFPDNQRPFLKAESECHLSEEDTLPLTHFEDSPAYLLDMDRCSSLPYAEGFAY
In short: as §1

SPIC = target: T6, SPIC (Homo sapiens, UniProt Q8N5J4 1-248)
T6 sequence: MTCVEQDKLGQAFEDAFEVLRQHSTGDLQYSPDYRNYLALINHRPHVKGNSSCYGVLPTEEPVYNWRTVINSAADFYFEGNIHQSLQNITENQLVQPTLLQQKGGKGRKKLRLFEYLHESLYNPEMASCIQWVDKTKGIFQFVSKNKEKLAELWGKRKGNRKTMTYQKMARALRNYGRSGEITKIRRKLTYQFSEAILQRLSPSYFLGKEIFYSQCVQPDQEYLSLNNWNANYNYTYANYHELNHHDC
In short: as §1

ELF4 = ELF4 (Homo sapiens, UniProt Q99607 1-663)
ELF4, sequence (Q99607 whole entry): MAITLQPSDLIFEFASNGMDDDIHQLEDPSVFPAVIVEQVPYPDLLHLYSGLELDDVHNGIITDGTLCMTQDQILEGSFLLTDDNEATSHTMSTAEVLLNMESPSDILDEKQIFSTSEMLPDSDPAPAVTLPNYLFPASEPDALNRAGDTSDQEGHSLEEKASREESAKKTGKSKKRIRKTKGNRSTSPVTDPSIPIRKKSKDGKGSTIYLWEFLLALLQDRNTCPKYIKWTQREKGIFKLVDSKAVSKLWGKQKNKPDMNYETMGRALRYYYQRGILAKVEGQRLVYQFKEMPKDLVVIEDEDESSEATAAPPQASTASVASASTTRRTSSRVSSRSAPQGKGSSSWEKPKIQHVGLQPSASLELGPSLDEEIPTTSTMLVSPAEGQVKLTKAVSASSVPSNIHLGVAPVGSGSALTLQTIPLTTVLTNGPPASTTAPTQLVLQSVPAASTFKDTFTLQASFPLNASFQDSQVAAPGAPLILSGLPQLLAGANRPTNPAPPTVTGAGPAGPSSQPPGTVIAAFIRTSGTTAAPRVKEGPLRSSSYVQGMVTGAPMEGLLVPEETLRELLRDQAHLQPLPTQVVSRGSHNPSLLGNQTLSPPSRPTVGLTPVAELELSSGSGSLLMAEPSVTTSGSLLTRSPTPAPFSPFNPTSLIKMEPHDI
In short: as §1

ELK4 = target: T7, ELK4 (Homo sapiens, UniProt P28324-2 1-405)
T7 sequence: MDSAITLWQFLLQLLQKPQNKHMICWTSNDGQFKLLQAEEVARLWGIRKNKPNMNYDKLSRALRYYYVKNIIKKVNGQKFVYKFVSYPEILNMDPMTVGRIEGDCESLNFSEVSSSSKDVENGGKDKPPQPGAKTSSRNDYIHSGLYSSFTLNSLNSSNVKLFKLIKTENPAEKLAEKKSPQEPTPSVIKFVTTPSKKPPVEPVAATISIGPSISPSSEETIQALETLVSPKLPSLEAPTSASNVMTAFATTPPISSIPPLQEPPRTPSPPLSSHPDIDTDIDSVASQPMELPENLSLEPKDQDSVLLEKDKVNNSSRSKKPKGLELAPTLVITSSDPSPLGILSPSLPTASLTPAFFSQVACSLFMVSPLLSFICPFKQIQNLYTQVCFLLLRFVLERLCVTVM
In short: as §1

ETV2 = target: T8, ETV2 (Homo sapiens, UniProt O00321 1-342)
T8 sequence: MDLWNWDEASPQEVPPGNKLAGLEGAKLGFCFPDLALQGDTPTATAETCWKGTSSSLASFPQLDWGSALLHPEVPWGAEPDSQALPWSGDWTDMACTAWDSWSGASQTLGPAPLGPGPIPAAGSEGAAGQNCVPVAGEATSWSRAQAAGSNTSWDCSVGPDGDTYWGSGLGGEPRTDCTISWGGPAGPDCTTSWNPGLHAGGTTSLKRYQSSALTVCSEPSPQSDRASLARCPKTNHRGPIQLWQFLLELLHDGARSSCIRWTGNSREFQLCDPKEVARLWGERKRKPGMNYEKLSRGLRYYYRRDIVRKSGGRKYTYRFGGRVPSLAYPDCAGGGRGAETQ
In short: as §1

ELF3 = target: T9, ELF3 (Homo sapiens, UniProt P78545 1-371)
T9 sequence: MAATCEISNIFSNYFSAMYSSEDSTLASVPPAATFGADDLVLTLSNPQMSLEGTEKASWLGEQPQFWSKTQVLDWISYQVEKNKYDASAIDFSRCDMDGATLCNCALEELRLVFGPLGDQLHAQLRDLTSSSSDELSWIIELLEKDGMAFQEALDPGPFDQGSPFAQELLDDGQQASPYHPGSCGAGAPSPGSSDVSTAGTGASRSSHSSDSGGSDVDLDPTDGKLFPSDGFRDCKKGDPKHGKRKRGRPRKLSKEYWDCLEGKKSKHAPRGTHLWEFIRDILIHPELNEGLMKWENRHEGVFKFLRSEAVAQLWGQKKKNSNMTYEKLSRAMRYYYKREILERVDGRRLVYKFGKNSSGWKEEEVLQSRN
In short: as §1

ETV1 = ETV1 (Homo sapiens, UniProt P50549 1-477)
ETV1, sequence (P50549 whole entry): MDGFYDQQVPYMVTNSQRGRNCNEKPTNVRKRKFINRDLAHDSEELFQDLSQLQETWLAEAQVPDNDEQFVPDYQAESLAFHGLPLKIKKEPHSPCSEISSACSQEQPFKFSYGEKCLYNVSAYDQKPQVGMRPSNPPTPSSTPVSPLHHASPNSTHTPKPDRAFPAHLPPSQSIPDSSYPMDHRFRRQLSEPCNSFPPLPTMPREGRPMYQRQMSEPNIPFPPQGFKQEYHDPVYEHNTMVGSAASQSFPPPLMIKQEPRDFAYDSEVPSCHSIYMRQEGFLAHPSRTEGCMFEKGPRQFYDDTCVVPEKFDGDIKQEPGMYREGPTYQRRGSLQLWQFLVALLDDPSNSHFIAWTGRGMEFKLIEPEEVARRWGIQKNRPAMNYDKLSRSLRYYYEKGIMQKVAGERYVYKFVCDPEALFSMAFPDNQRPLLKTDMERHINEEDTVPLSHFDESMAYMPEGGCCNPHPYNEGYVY
In short: as §1

EHF = target: T10, EHF (Homo sapiens, UniProt Q9NZC4 1-300)
T10 sequence: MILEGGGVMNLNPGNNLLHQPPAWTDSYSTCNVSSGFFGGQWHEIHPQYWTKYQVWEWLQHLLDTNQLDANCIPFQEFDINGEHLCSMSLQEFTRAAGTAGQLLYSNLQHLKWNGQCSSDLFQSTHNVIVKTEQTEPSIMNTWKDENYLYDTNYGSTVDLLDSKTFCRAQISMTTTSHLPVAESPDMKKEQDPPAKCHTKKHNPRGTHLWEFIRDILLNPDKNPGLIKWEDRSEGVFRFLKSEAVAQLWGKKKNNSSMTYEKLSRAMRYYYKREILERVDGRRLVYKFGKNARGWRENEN
In short: as §1

ELK3 = target: T11, ELK3 (Homo sapiens, UniProt P41970 1-407)
T11 sequence: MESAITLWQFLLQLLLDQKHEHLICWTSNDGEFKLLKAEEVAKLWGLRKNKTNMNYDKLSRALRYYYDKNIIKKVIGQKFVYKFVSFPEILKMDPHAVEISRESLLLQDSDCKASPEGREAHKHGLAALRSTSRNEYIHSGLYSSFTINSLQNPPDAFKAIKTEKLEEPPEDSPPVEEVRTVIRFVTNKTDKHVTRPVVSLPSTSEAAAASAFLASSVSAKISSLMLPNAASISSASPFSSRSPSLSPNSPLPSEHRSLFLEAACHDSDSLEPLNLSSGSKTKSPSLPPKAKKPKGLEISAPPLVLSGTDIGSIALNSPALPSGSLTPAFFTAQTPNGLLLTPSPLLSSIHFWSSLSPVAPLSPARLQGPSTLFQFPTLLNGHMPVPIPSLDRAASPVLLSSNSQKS
In short: as §1

Sequence | binding signal (FLI1) | binding signal (ELK1) | binding signal (GABPA) | binding signal (ERG) | binding signal (ELF1) | binding signal (SPI1) | binding signal (SPIB) | binding signal (FEV) | binding signal (ETV5) | binding signal (SPIC) | binding signal (ELF4) | binding signal (ELK4) | binding signal (ETV2) | binding signal (ELF3) | binding signal (ETV1) | binding signal (EHF) | binding signal (ELK3)
TGACTG | 1.13 fold enrichment (6-mer frequency, TF over GST control) | 1.09 fold enrichment (6-mer frequency, TF over GST control) | 1.16 fold enrichment (6-mer frequency, TF over GST control) | 1.01 fold enrichment (6-mer frequency, TF over GST control) | 1.05 fold enrichment (6-mer frequency, TF over GST control) | 1.1 fold enrichment (6-mer frequency, TF over GST control) | 1.11 fold enrichment (6-mer frequency, TF over GST control) | 1.05 fold enrichment (6-mer frequency, TF over GST control) | 1.03 fold enrichment (6-mer frequency, TF over GST control) | 1.03 fold enrichment (6-mer frequency, TF over GST control) | 1.09 fold enrichment (6-mer frequency, TF over GST control) | 1.16 fold enrichment (6-mer frequency, TF over GST control) | 1.09 fold enrichment (6-mer frequency, TF over GST control) | 1.04 fold enrichment (6-mer frequency, TF over GST control) | 1.03 fold enrichment (6-mer frequency, TF over GST control) | – | –
CTACAG | 1.17 fold enrichment (6-mer frequency, TF over GST control) | 1.01 fold enrichment (6-mer frequency, TF over GST control) | 1.16 fold enrichment (6-mer frequency, TF over GST control) | 1.03 fold enrichment (6-mer frequency, TF over GST control) | 1.08 fold enrichment (6-mer frequency, TF over GST control) | – | – | 1.04 fold enrichment (6-mer frequency, TF over GST control) | 1.07 fold enrichment (6-mer frequency, TF over GST control) | 1.04 fold enrichment (6-mer frequency, TF over GST control) | 1.02 fold enrichment (6-mer frequency, TF over GST control) | 1.07 fold enrichment (6-mer frequency, TF over GST control) | 1.02 fold enrichment (6-mer frequency, TF over GST control) | 1 fold enrichment (6-mer frequency, TF over GST control) | 1.06 fold enrichment (6-mer frequency, TF over GST control) | 1.05 fold enrichment (6-mer frequency, TF over GST control) | 1.08 fold enrichment (6-mer frequency, TF over GST control)
TCACAG | 1.09 fold enrichment (6-mer frequency, TF over GST control) | 1.15 fold enrichment (6-mer frequency, TF over GST control) | 1.1 fold enrichment (6-mer frequency, TF over GST control) | – | 1.06 fold enrichment (6-mer frequency, TF over GST control) | – | 1.09 fold enrichment (6-mer frequency, TF over GST control) | 1.09 fold enrichment (6-mer frequency, TF over GST control) | 1.07 fold enrichment (6-mer frequency, TF over GST control) | 1.04 fold enrichment (6-mer frequency, TF over GST control) | 1.17 fold enrichment (6-mer frequency, TF over GST control) | 1.04 fold enrichment (6-mer frequency, TF over GST control) | 1.28 fold enrichment (6-mer frequency, TF over GST control) | 1.13 fold enrichment (6-mer frequency, TF over GST control) | 1.05 fold enrichment (6-mer frequency, TF over GST control) | 1.02 fold enrichment (6-mer frequency, TF over GST control) | 1.01 fold enrichment (6-mer frequency, TF over GST control)
